The list is not random: actives were taken first. Their share in the collection is about 3.6%.
TRHR enhancer – TRH receptor (human) allosteric enhancement; P34981; TRHR cells, fluo-8 calcium fluorescence, EC20 TRH enhancement; enhancement, % at 2 µM; 360,000 tested, 0.66% active; AID 493056; in the data active = enhancement above about 30%
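TRHR-expressing cells loaded with fluo-8 calcium dye were read kinetically (ex 480/em 530) during compound addition, then stimulated with an EC20 of TRH (10 nM final). Enhancement of the Gq-mediated intracellular calcium response was scored.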
TRHR ag – activates the human TRH receptor; P34981; TRHR cells, calcium flux fluo-8, FDSS agonist mode; activation, % at 2 µM; 360,000 tested, 0.18% active; AID 493084
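TRHR-expressing cells, plated overnight in medium with 10% serum, were loaded with fluo-8 calcium dye at room temperature. After a 10 s baseline, library compound was pin-added and calcium release was recorded kinetically (ex 480/em 530) as agonist response.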
LDHA inh – LDHA (human) enzyme inhibition. P00338. activity change, % (values are at about 110 or 230 µM). AID 1347041. purified LDHA, NADH/diaphorase-resazurin fluorescence; stronger effect = lower value. 480,000 tested, 0.15% active; in the data active = activity change below about -30%
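Enzyme activity of human lactate dehydrogenase 5 (2 nM; 0.06 mM NADH, 0.2 mM pyruvate, 5 min, RT) is measured via a resazurin/diaphorase fluorescence readout of residual NADH.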
D1 PAM – human D1 dopamine receptor positive modulation; P21728; HEK293 TREx D1 cells, calcium flux, dopamine EC20 potentiation; potentiation, % at 10 µM; 360,000 tested, 0.036% active; in the data active = potentiation above about 30%
Target sequence (P21728 whole entry, looked up): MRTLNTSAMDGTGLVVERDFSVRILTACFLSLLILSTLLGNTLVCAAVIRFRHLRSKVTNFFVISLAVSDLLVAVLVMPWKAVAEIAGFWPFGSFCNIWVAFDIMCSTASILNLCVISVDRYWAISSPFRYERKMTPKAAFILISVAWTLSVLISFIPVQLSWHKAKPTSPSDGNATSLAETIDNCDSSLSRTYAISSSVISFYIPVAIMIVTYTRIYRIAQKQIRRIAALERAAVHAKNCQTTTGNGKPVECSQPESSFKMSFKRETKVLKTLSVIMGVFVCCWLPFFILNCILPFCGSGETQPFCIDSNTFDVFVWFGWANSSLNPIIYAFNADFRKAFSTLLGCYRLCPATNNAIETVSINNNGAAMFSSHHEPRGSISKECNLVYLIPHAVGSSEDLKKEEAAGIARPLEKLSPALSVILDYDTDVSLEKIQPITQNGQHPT
D1 antag – human D1 dopamine receptor antagonism | P21728 | HEK293 TREx D1 cells, calcium flux, dopamine EC80; stronger effect = lower value | activity change, negative = inhibition, % at 10 µM | 360,000 tested, 3.2% active | AID 504652; in the data active = activity change below about -30%
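Compound effects on dopamine-evoked calcium signalling were measured in tetracycline-induced HEK293 Trex D1 cells. Dopamine at EC80 followed a 180 s compound pre-read, and fluorescence was tracked kinetically for 180 s more.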
D1 ag – agonists of human D1 dopamine receptor; HEK293 T-REx D1 cells, calcium flux, agonist mode; activation, % at 2 µM; 360,000 tested, 1% active
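Agonism was scored from calcium flux recorded over 180 s (1 read/s) after pintool compound addition, following a 10-cycle baseline. Cells were inducible force-coupled HEK293 TREx D1, plated overnight at 30 C and loaded with no-wash calcium dye.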
Of the large screens only hits and unclear results are named; the others gave an inactive call; ! = not active in a repeat. Rule as the data show it, unless noted: active = activation above about 30%; inactive = the rest.

CCCn1nnnc1-c1ccc(Cl)cc1	none
CC(=O)Nc1ccc(S(=O)(=O)N2CCC(c3nnc(-c4ccc(C)cc4)o3)CC2)cc1	D1 antag -33
CCn1c(CCNC(=O)c2ccc(OC)cc2)nnc1SCc1ccc(Cl)c(Cl)c1	none
CCn1c(SCC(=O)N(C)CC(=O)Nc2ccc(OC)cc2)nnc1-c1ccco1	TRHR enhancer 38
N/C(=N\N=C\c1ccc([N+](=O)[O-])cc1)c1nonc1N	D1 antag -43
CCOC(=O)c1ccc(NC(=O)Nc2cc(C)on2)cc1	D1 antag -32
Cc1ccc(F)c(NC(=O)Nc2ccc3snnc3c2)c1	none
O=C(CCc1c[nH]c2ccccc12)NCc1cccs1	none (no result: TRHR enhancer, TRHR ag, D1 PAM, D1 antag, D1 ag)
Cc1cc(C)nc(/N=C(\N)Nc2ccc(C(C)C)cc2)n1	D1 ag 35
Cc1cc(C)cc(N/C(N)=N/c2nc(C)cc(C)n2)c1	none
CCCCc1ccc(Nc2nnc(SCC(=O)NCC)s2)cc1	none (no result: TRHR enhancer, TRHR ag, D1 PAM, D1 antag, D1 ag)
CN1CCCC(CC2Oc3ccccc3Sc3ccccc32)C1 (stereo unspecified)	D1 antag -74, D1 ag 49
O=C(O)c1ccc(CSc2nnc(SCc3ccccc3)s2)cc1	D1 antag -47
O=C(c1cccc(F)c1)N1CCN(S(=O)(=O)c2ccccc2)CC1	none
O=C(NCCN1CCN(c2ccccc2)CC1)Nc1cccc(Br)c1	D1 antag -45!, D1 ag 50
COc1cccc(OC)c1C(=O)Nc1cc2c(cc1N1CCOCC1)n(C)c(=O)n2C	none
CCOc1cc(CNCc2cccnc2)ccc1OCC(=O)NC(C)(C)C	TRHR enhancer 36
Cc1ccc(OCc2n[nH]c(=S)n2-c2ccccc2)cc1C	none
O=C(CSc1nc2c([nH]c3ccccc32)c(=O)n1-c1ccc(F)cc1)N1CCc2ccccc21	D1 antag -45
CCCn1nc(-c2ccccc2)c2nc3ccccc3nc21	D1 ag 70
CCn1cc(C(=O)N(C)c2cc(C)ccc2C)c2cc(OC)c(OC)cc2c1=O	D1 antag -34
O=C(c1ccsc1)N(CC1CCOC1)C1CC1 (stereo unspecified)	none (no result: TRHR enhancer, TRHR ag, D1 PAM, D1 antag, D1 ag)
Cc1ccc(/C=N/NC(=O)Cn2cncn2)cc1	none
COc1ccc(N2C(=O)CC(Nc3ccc(C(=O)O)cc3)C2=O)cc1OC (stereo unspecified)	none
COc1cc(/C=C/c2ccc3cccc(OC)c3n2)c(OC(C)=O)c([N+](=O)[O-])c1	D1 antag -32
CC1CCc2sc(C(=O)NCC(C)(C)N3CCOCC3)cc2C1 (stereo unspecified)	D1 antag -68.0
COc1ccccc1NC(=O)NCCN1CCN(c2cccc(Cl)c2)CC1	D1 antag -40!
S=C1NC2(CCCCC2)N=C1c1ccc(Cl)cc1	none (no result: TRHR enhancer, TRHR ag, D1 PAM, D1 antag, D1 ag)
Cc1cc(OCC(=O)Nc2ccc(N3CCN(C)CC3)cc2)ccc1Cl	D1 antag -83
Nc1c(C(=O)Nc2ccccc2)nnn1Cc1ccc(F)cc1Cl	D1 antag -31.4, D1 ag 88.2
O=C(COc1ccc(Cl)cc1)Nc1ncc([N+](=O)[O-])s1	D1 antag -32
CCN(CC)CCCNC(=O)c1cc(-c2ccc(O)cc2)on1	D1 antag -44
CCC(=O)Nc1cccc(-c2nc3cc(Cl)cc(Cl)c3o2)c1	none (no result: TRHR enhancer, TRHR ag, D1 PAM, D1 antag, D1 ag)
CC(=O)c1ccc(-n2cc(-c3ccccc3)cc2-c2ccccc2)cc1	none (no result: TRHR enhancer, TRHR ag, D1 PAM, D1 antag, D1 ag)
Cc1oc(-c2cccc(Cl)c2)nc1CNC(=O)Nc1ccc(Cl)cc1	none (no result: TRHR enhancer, TRHR ag, D1 PAM, D1 antag, D1 ag)
COC(=O)Nc1nnc(/C=C/c2ccccc2)s1	none
CNC(=O)Nc1ccc2snnc2c1	none (no result: D1 PAM)
O=C(NCc1ccco1)c1ccc2c(c1)N(Cc1c(F)cccc1Cl)C(=O)c1ccccc1S2	none
CCOC(=O)C1=C(COC(=O)/C=C/c2ccc(OC)c(OC)c2)NC(=O)NC1C (stereo unspecified)	none
Cc1ccc(NC(=O)c2cc(-c3ccccc3)nn2-c2ccccc2)cc1	none
